In PubChem BioAssay (NCATS):
Results filed as inconclusive are left out. Unmarked numbers belong to inactive results. Calls of active or inactive are those of the source. The call rests on the fitted dose curve; in most records, active means well fitted inhibition curve with a large enough effect; inconclusive means small, poorly fitted or top-dose-only effect; inactive means flat fitted curve, though single readings scatter.

Assays:
[1] = qHTS profiling for inhibitors of Plasmodium falciparum proliferation (AID 504749); further: nearly all actives have a fitted effect of over 60% in size;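 on activity, negative = inhibition: 0% = DMSO vehicle and full inhibition = artemisinin control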; conditions: P. falciparum in erythrocytes, SYBR Green DNA, 72 h
Procedure, shortened: (§1)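 Parasite proliferation within erythrocytes, 72 h exposure. Endpoint: SYBR Green I fluorescence after overnight lysis at room temperature. Controls: 0.29 uM artemisinin, DMSO.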

3D7 = assay: as above; conditions: P. falciparum in erythrocytes, SYBR Green DNA, 72 h; series mostly up to 28.7 µM
Procedure, shortened: as §1

7G8 = assay: as above; conditions: P. falciparum in erythrocytes, SYBR Green DNA, 72 h; series mostly up to 28.7 µM
Procedure, shortened: as §1

[2] = at 28.7 µM (top of the series), parasite line A
[3] = at 28.7 µM (top of the series), parasite line B
[4] = at 12.8 µM (top of the series), parasite line A
[5] = at 12.8 µM (top of the series), parasite line B
Potency means the concentration at half of the fitted maximal effect.

SMILES: CN1C(=O)C(O)N=C(c2ccccc2)c2cc(Cl)ccc21 (stereo not given)
- activity, negative = inhibition [1, 2]: 4.85%
- Potency (3D7): inactive
- Potency (7G8): inactive

SMILES: Nc1nc(N)nc(NC2CC2)n1
- activity, negative = inhibition [1, 2]: -13.5%
- activity, negative = inhibition [1, 3]: 1.17%
- Potency (3D7): inactive
- Potency (7G8): inactive

SMILES: CCC1(c2ccccc2)C(=O)N(COC)C(=O)N(COC)C1=O
- activity, negative = inhibition [1, 2]: 4.41%
- activity, negative = inhibition [1, 3]: 7.29%
- Potency (3D7): inactive
- Potency (7G8): inactive

SMILES: NCCc1ccc(O)cc1
- activity, negative = inhibition [1, 2]: 8.86%
- activity, negative = inhibition [1, 3]: 7.85%
- Potency (3D7): inactive
- Potency (7G8): inactive

SMILES: CC(C)(C)NCC(O)c1ccccc1Cl (stereo not given)
- activity, negative = inhibition [1, 2]: -1.78%
- Potency (3D7): inactive
- Potency (7G8): 11.2 µM (active)

SMILES: CNC(C)(C)Cc1ccccc1
- activity, negative = inhibition [1, 4]: 5.96%
- activity, negative = inhibition [1, 5]: 5.61%
- Potency (3D7): inactive
- Potency (7G8): inactive

SMILES: COP(=S)(OC)Oc1ccc(SC)c(C)c1
- activity, negative = inhibition [1, 2]: 8.16%
- activity, negative = inhibition [1, 3]: 12.2%
- Potency (3D7): inactive
- Potency (7G8): inactive

SMILES: CC(C)=CC1C(C(=O)OCN2C(=O)C3=C(CCCC3)C2=O)C1(C)C (stereo not given)
- activity, negative = inhibition [1, 2]: 4.58%
- activity, negative = inhibition [1, 3]: 1.1%
- Potency (3D7): inactive
- Potency (7G8): inactive

SMILES: COc1ccc2c(c1)C13CCCC[C@@H]1C(C2)N(C)CC3 (stereo not given in full)
- activity, negative = inhibition [1, 2]: 4.6%
- activity, negative = inhibition [1, 3]: -5.63%
- Potency (3D7): inactive
- Potency (7G8): 4.47 µM (active)

SMILES: COP(=S)(OC)SCN1C(=O)c2ccccc2C1=O
- activity, negative = inhibition [1, 2]: 6.4%
- activity, negative = inhibition [1, 3]: 1.71%
- Potency (3D7): inactive
- Potency (7G8): inactive

SMILES: COc1c2c(cc3c1OCO3)CCN(C)C2
- activity, negative = inhibition [1, 4]: 4.79%
- activity, negative = inhibition [1, 5]: 6.97%
- Potency (3D7): inactive
- Potency (7G8): inactive

SMILES: O=C1c2ccccc2C(=O)c2ccccc21
- activity, negative = inhibition [1, 2]: -2.68%
- activity, negative = inhibition [1, 3]: 6.43%
- Potency (7G8): 5.01 µM (active)

SMILES: O=C(Nc1ccc(Br)cc1)c1cc(Br)cc(Br)c1O
- activity, negative = inhibition [1, 2]: 6.84%
- activity, negative = inhibition [1, 3]: 4.1%
- Potency (3D7): inactive
- Potency (7G8): inactive

SMILES: NNc1ccccc1
- activity, negative = inhibition [1, 2]: 7.49%
- Potency (3D7): inactive
- Potency (7G8): inactive

SMILES: CN1C(=O)NC(=O)C(C)(C2=CCCCC2)C1=O (stereo not given)
- activity, negative = inhibition [1, 3]: 7.06%
- Potency (3D7): inactive
- Potency (7G8): inactive

SMILES: CCC1(CC)C(=O)C=CNC1=O
- activity, negative = inhibition [1, 2]: 10.7%
- activity, negative = inhibition [1, 3]: 6.45%
- Potency (3D7): inactive
- Potency (7G8): inactive

SMILES: CCCCC/C=C\C/C=C\C/C=C\C/C=C\CCCC(=O)NCC(=O)O
- activity, negative = inhibition ([1]; at 2.67 µM (top of the series), parasite line A): -21.1%
- activity, negative = inhibition ([1]; at 2.67 µM (top of the series), parasite line B): 4.55%
- activity, negative = inhibition (3D7): -0.415% [at 2.67 µM]
- activity, negative = inhibition (7G8): -4.42% [at 2.67 µM]

SMILES: COC1CC(=C(c2cccs2)c2cccs2)C[N+](C)(C)C1 (stereo not given)
- Potency ([1]; parasite line A): 3.98 µM (active)
- Potency ([1]; parasite line B): 4.47 µM (active)
- Potency (3D7): 11.2 µM (active)
- Potency (7G8): 10 µM (active)

SMILES: C[C@]12CC[C@@H]3c4ccc(OC(=O)N(CCCl)CCCl)cc4CC[C@H]3[C@@H]1CC[C@@H]2O
- activity, negative = inhibition [1, 2]: 15.2%
- activity, negative = inhibition [1, 3]: 2.03%
- Potency (3D7): inactive
- Potency (7G8): inactive

SMILES: O=C(N/N=C/c1ccc([N+](=O)[O-])o1)c1cc([N+](=O)[O-])cc([N+](=O)[O-])c1O
- Potency ([1]; parasite line A): 0.447 µM (active)
- Potency ([1]; parasite line B): 0.0708 µM (active)
- Potency (3D7): 0.891 µM (active)
- Potency (7G8): inactive
